Assay outcomes: PubChem, several laboratories
Bead autofluor: flagged as autofluorescent in microsphere protease counterscreen | compound autofluorescence counterscreen, microsphere flow cytometry; hits give high values | fluorescence intensity (no concentration beside the values) | 360,000 compounds, 3.1% hits | AID 624483; in the data active means fluorescence intensity above about 16000; inconclusive means no clear call, values can overlap the other calls
BoNT F protease: inhibitors of Botulinum neurotoxin F light chain protease; Multiplex microsphere protease cleavage assay, flow cytometry; AID 588497; inhibition, % at 10 µM; 360,000 compounds, 0.22% hits; in the data active means inhibition above about 35%, passing the limit was not always enough; inconclusive means no clear call, values can overlap the other calls; further: plate controls were buffer without enzyme for full effect and enzyme alone for no effect
BoNT A protease: blocks Botulinum neurotoxin A light chain protease. multiplex microsphere protease substrate cleavage, flow cytometry. inhibition, % at 10 µM. 360,000 compounds, 0.17% hits. AID 588499; further: plate controls were buffer without enzyme for full effect and enzyme alone for no effect
Anthrax LF inh2: anthrax lethal factor protease inhibition | 360,000 compounds, 0.12% hits | AID 588501 | inhibition, % at 10 µM | multiplex microsphere protease cleavage assay, LF; further: plate controls were buffer without enzyme for full effect and enzyme alone for no effect
Target sequence (P15917 whole entry, looked up): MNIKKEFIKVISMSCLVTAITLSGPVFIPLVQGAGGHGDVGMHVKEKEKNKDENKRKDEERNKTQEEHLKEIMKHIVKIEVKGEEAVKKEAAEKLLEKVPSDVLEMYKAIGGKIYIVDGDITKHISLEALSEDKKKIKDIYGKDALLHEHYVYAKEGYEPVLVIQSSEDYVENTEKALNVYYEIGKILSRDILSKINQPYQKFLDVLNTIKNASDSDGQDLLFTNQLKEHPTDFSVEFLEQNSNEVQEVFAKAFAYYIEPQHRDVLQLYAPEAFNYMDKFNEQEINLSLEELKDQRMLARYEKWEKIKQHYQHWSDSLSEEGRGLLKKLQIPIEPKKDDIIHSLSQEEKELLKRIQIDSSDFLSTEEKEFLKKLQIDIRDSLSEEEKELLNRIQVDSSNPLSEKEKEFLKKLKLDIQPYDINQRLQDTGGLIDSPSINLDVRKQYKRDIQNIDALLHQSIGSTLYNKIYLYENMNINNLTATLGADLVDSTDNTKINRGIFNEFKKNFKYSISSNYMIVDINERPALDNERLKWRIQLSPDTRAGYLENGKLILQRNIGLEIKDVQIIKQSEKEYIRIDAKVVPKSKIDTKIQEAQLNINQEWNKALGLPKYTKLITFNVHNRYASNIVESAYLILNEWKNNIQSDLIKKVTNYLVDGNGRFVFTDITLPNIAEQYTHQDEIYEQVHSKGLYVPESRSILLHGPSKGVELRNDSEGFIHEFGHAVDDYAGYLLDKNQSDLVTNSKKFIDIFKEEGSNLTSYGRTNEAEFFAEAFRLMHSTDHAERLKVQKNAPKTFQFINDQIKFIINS
MazEF act: increases E. coli MazEF RNase cleavage of RNA | P0AE70 | FAM/BHQ RNA-DNA oligo cleavage fluorescence, 5 h | activation, % at 20 µM | 350,000 compounds, 0.32% hits | AID 504720; in the data active means activation above about 50%
An asterisk follows results filed as active. Only some compounds are listed: those with a hit (about 3.7% of all), similar ones and a draw of the others. Unless noted, no stated cut-off is given here; in the data, active means inhibition above about 30%; inconclusive means no clear call, values can overlap the other calls; inactive means below that.

COC(=O)c1sc(NC(=O)CSc2nc3cccnc3n2C)nc1C was read as Bead autofluor 6115, BoNT F protease -5, BoNT A protease 0, Anthrax LF inh2 3 and MazEF act 7.
For CC1CCN(S(=O)(=O)c2cccc(C(=O)N3CCN(c4ccc(F)cc4)CC3)c2)CC1 the results were Bead autofluor 5850, BoNT F protease 1, BoNT A protease -2, Anthrax LF inh2 2 and MazEF act 3.
Screening COc1cc(/C=C2\SC(=S)N(CCC(=O)N3CCCCC3)C2=O)cc(OC)c1OC returned Bead autofluor 5345, BoNT F protease 18, BoNT A protease 30*, Anthrax LF inh2 28 and MazEF act 8.
For CCn1nc(C)cc1-c1nnc(Sc2ncc([N+](=O)[O-])s2)n1C the results were Bead autofluor 3741, BoNT F protease -7, BoNT A protease 1, Anthrax LF inh2 3 and MazEF act -2.
For Cc1nn(-c2cc(N3CCCCCC3)ccc2[N+](=O)[O-])c(=O)c2ccccc12 the results were Bead autofluor 23118*, BoNT F protease -2, BoNT A protease inconclusive, Anthrax LF inh2 1 and MazEF act 2.
Screening Cc1ccc(S(=O)(=O)N2CCC(C(=O)OCC(=O)N3CCCC3=O)CC2)cc1C returned MazEF act 3.
CCOC(=O)C(Oc1ccc2c(-c3ccc(OC)cc3)cc(=O)oc2c1C)c1ccccc1 (centres undefined) was read as Bead autofluor 22308*, BoNT F protease -4, BoNT A protease inconclusive, Anthrax LF inh2 -2 and MazEF act 5.
`Cc1c(NC(=O)C(C)OC(=O)CCc2ccccc2)c(=O)n(-c2ccccc2)n1C` (centres undefined) gave Bead autofluor 4025, BoNT F protease -1, BoNT A protease -1, Anthrax LF inh2 -2 and MazEF act -8.
`CCOc1ccc(NC(=O)CSc2nnc(CCNC(=O)c3ccc(OC)cc3)n2C)cc1` gave Bead autofluor 16470*, BoNT F protease 0, BoNT A protease inconclusive, Anthrax LF inh2 2 and MazEF act 9.
For COC(=O)[C@]12CCCCC=C1N(Cc1ccc(Cl)cc1Cl)C(=O)[C@H](CC(=O)NCc1cccs1)C2 the results were Bead autofluor 4143, BoNT F protease 2, BoNT A protease 0 and Anthrax LF inh2 -5.
`CCCNC(=O)C1(C)CCN(CCC(=O)c2ccc(Br)cc2)C1` (centres undefined) gave Bead autofluor 4035, BoNT F protease 4, BoNT A protease 0 and Anthrax LF inh2 -2.
O=C(Nc1ccccc1)c1ccn[nH]1 was read as Bead autofluor 2448, BoNT F protease -2, BoNT A protease -1, Anthrax LF inh2 -2 and MazEF act 2.
`Cc1cc(C)n2nc(SC(C)C(=O)N3CCC4(CC3)OCCO4)nc2n1` (centres undefined) gave Bead autofluor 24597*, BoNT F protease -6, BoNT A protease inconclusive, Anthrax LF inh2 -1 and MazEF act 1.
Cc1ccc(Oc2cc(-n3nc(C)cc3C)ncn2)cc1 was read as Bead autofluor 22017*, BoNT F protease -1, BoNT A protease inconclusive, Anthrax LF inh2 -2 and MazEF act 0.
`Cc1ccc(C(C(=O)NC2CCCCC2)N2CCCC2)cc1` (centres undefined) gave Bead autofluor 3664, BoNT F protease 36*, BoNT A protease 0, Anthrax LF inh2 -2 and MazEF act 16.
`Brc1ccc(-c2nc(-c3ccccc3)no2)o1` gave Bead autofluor 22544*, BoNT F protease 2, BoNT A protease 2, Anthrax LF inh2 -1 and MazEF act -8.
CC(=O)Nc1ccc(NC2=Nc3ccccc3N3C2=Nc2c(c(C)nn2-c2ccccc2)C3c2ccccc2)cc1 (centres undefined) was read as Bead autofluor 3420, BoNT F protease 32, BoNT A protease 147*, Anthrax LF inh2 68* and MazEF act -1.
`COc1ccccc1N1CCN(C(=O)Nc2cccc(Cl)c2)CC1` gave Bead autofluor 17904*, BoNT F protease -13, BoNT A protease inconclusive, Anthrax LF inh2 -4 and MazEF act 4.
Screening CC(=O)Nc1cccc(NC(=O)C2C3C=CC(C3)C2C(=O)O)c1 (centres undefined) returned Bead autofluor 3641, BoNT F protease -21, BoNT A protease 0, Anthrax LF inh2 15 and MazEF act -3.
Cc1nnc(SCC(=O)NCC(=O)Nc2ccc(F)c(F)c2F)n1Cc1ccccc1 was read as Bead autofluor 4450, BoNT F protease -6, BoNT A protease 0, Anthrax LF inh2 -8 and MazEF act 5.
Cc1cccc(-c2nc(CS(=O)CC(=O)NCCCSC3CCCCC3)c(C)o2)c1 (centres undefined) was read as Bead autofluor 20646*, BoNT F protease -2, BoNT A protease inconclusive, Anthrax LF inh2 -3 and MazEF act -2.
`COc1ccc(NC(=O)c2[nH]c(C)c(C(C)=O)c2C)cc1` gave Bead autofluor 4240, BoNT F protease -4, BoNT A protease -2, Anthrax LF inh2 -3 and MazEF act 1.
For O=C(CSc1nnc(CNC(=O)c2ccc(F)cc2)o1)NCc1ccc2c(c1)OCO2 the results were Bead autofluor 5633, BoNT F protease -3, BoNT A protease 2, Anthrax LF inh2 -1 and MazEF act 14.
`CCCN1CCN(C(=O)Nc2cccc(C(F)(F)F)c2)CC1` gave Bead autofluor 1894, BoNT F protease -1, BoNT A protease -1, Anthrax LF inh2 1 and MazEF act 13.
COc1ccc(CCn2c(Br)nc3c2c(=O)[nH]c(=O)n3C)cc1 was read as Bead autofluor 17013*, BoNT F protease -3, BoNT A protease -3, Anthrax LF inh2 3 and MazEF act 1.
For Cc1ccc(Nc2nnc(SCC(=O)c3ccc(O)cc3O)s2)cc1 the results were Bead autofluor 4545, BoNT F protease -4, BoNT A protease 0, Anthrax LF inh2 -2 and MazEF act -10.
Screening CCOC(=O)N1C2C=CC(C2)N1C(=O)OCC returned Bead autofluor 4446, BoNT F protease -8, BoNT A protease -1, Anthrax LF inh2 -2 and MazEF act 157*.
Screening CCOC(=O)c1c(N)nn(C(=O)C(C)(C)C)c1-c1ccccc1 returned Bead autofluor 22970*, BoNT F protease -2, BoNT A protease -1, Anthrax LF inh2 -1 and MazEF act 4.
Screening CCOc1c(Cl)cc(CNc2ccc(N3CCCC3)cc2)cc1OC returned Bead autofluor 4102, BoNT F protease -39, BoNT A protease 0, Anthrax LF inh2 -21 and MazEF act 0.
`CCN1CCc2c(sc(NC(=O)c3ccc(S(=O)(=O)N(C)c4ccccc4)cc3)c2C(=O)NC)C1` gave Bead autofluor 8771, BoNT F protease inconclusive, BoNT A protease inconclusive, Anthrax LF inh2 inconclusive and MazEF act -158.
COC(=O)c1cc(OC)c(OC)cc1NC(=S)N1CCCC(CO)C1 (centres undefined) was read as Bead autofluor 22143*, BoNT F protease 1, BoNT A protease 1, Anthrax LF inh2 4 and MazEF act -11.
Cc1nc2ncnn2c(C)c1CCC(=O)NC(C)c1ccc2c(c1)OCCO2 (centres undefined) was read as Bead autofluor 22862*, BoNT F protease -1, BoNT A protease -1, Anthrax LF inh2 -1 and MazEF act -6.
